# Screening results from PubChem.
# In the library only some 2.2% were active in any assay of this set; here they are far more common.
# aSyn rescue: rescues yeast growth from alpha-synuclein toxicity; Potency, µM (titrated, usually from 46.1 µM), for inactives: top-dose growth rescue (activation), actives largely listed as activators; hit rate 0.14% among 370,000; Yeast expressing alpha-synuclein, growth rescue, BacTiter-Glo, 24 h; further: % of control where 0% means no effect; nearly all actives have a fitted effect of over 65% in size
#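 Screening used galactose-induced yeast with toxic alpha-synuclein levels, exposed to compound for 24 hr at 30 deg C. Cell growth, read with BacTiter-Glo luminescence, gave the measured signal.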
# Abeta rescue: A-beta toxicity reversal in yeast; yeast expressing A-beta42, growth rescue, OD600, 48 h; response scale: 0% DMSO, 100% iron-clioquinol control; hit rate 0.063% among 410,000; Potency, µM (titrated, usually from 46.1 µM), most hits filed as activators; further: nearly all actives have a fitted effect of over 55% in size
#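 Growth rescue measured by 600 nm absorbance after 48 h yeast culture at 30 C with compound. Values normalized between DMSO and an equimolar ferric chloride plus clioquinol control.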
# FUS yeast rescue: suppressors of FUS proteinopathy in yeast. S. cerevisiae FUS-expressing, growth rescue, OD600, 24 h. Potency, µM (series often up to 76.6 µM), hits mostly activators. hit rate 0.24% among 390,000. AID 1347120;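 further: plate controls were DMSO vehicle for no effect and reference control for full effect; nearly all actives have a fitted effect of over 55% in size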
#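 Yeast expressing FUS under galactose induction, OD 0.005 in 2% galactose medium; compounds in a dilution series, 24 h at 30C. Growth rescue by absorbance at 600 nm; CP55940 positive control, DMSO negative.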
# Mito fusion yeast: blocks mitochondrial division or promotes mitochondrial fusion; Potency, µM (top dose mostly 46.1 µM), inactives show at the top dose growth rescue (activation), most hits filed as activators; hit rate 0.23% among 320,000; S. cerevisiae fusion-defective mutant growth rescue, CellTiterGlo 48 h; further: % of control where 0% means no effect; nearly all actives have a fitted effect of over 45% in size
#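 Yeast fusion mutant, YPEG (non-fermentable carbon), compound, 48 h at 37C non-permissive; CellTiterGlo added, 10 min RT, luminescence read. Rescued growth = division inhibition.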
# TDP43 rescue: inhibitors of TDP-43 toxicity in yeast. Potency, µM (highest dose often 46.1 µM), inactives show top-dose growth rescue (activation), most hits filed as activators. TDP-43 expressing yeast growth rescue, BacTiter-Glo, 24 h. hit rate 1.8% among 410,000; further: % of control where 0% means no effect; nearly all actives have a fitted effect of over 50% in size
#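 Luminescence from BacTiter-Glo reports growth of TDP-43-expressing yeast after 24 hr at 30 deg C with compound. Cells were raffinose-pregrown to mid-log, then seeded in galactose medium at OD600=0.02.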
# An asterisk follows results filed as active; i = inactive; ? = inconclusive; / = no result shown; ! = a repeat was not active; [ ] = another dose, or the depositor's remark. The call rests on the fitted dose curve; in most records, active means well fitted curve in the direction sought with a large enough effect; inconclusive means small, poorly fitted or top-dose-only effect, or another doubt; inactive means no such curve, though single readings can be large; an effect the other way counts as inactive or inconclusive. Potency means the concentration at half of the fitted maximal effect.
SMILES,aSyn rescue,Abeta rescue,FUS yeast rescue,Mito fusion yeast,TDP43 rescue
CCOC(=O)N1CCN(C(=O)C[C@@H]2C[C@@]3(C(=O)OCC)CCC=C3N(Cc3cccc4ccccc34)C2=O)CC1,17%,i,i,/,16µM*
Cc1ccc(NC(=O)c2cc(C)nn2-c2ccccc2)cc1,2%,i,i,0%,18µM*
CC1=C(c2ccc(C)cc2)S(=O)(=O)NC1=NCc1ccccc1Cl,/,i,i,/,3%
COc1ccc(OC(C)C(=O)Nc2cccc([N+](=O)[O-])c2)cc1 (stereo not drawn),-8%,i,/,13%,10µM*
Cc1noc(C)c1S(=O)(=O)N(CC(=O)Nc1ccc(F)cc1F)c1ccc(C(C)C)cc1,/,i,i,/,2%
O=C(/C=C/c1ccco1)Nc1ccccc1N1CCCC1,?,i,i,-6%,6%
O=C1CSC2(C(=O)N(Cc3cccc(C(F)(F)F)c3)c3ccccc32)N1c1ccc(F)c(F)c1 (stereo not drawn),-14%,i,?,/,?
COc1ccccc1-c1cc2nc(C)c(CCC(=O)Nc3ccc(Br)c(C)c3)c(C)n2n1,/,?,i,/,?
N/C(=N\OC(=O)C12CC3CC(CC(C3)C1)C2)c1ccncc1,-18%,i,i,7%,13µM*
Cn1cnc([N+](=O)[O-])c1S(=O)(=O)Oc1ccc(Cl)cc1,-24%,i,i,/,3.2µM*
CCn1cnc2c1c(=O)n(Cc1cccc(Br)c1)c(=O)n2Cc1ccccc1,0%,i,i,?,22µM*
O=C(c1ccc2ncsc2c1)N1CCN(c2cccc(C(F)(F)F)c2)CC1,-2%,18µM*,?,17%,0%
COc1ccc(C(=O)O/N=C(\N)c2ccc(Br)cc2)cc1,-26%,i,i,10µM*,2.5µM*
O=C1c2ccccc2NC(c2ccc(F)cc2)N1Cc1ccccc1 (stereo not drawn),2%,i,i,13%,20µM*
CSCCC(c1nc2ccccc2[nH]1)n1c(=O)c(-c2cc3ccccc3[nH]2)nc2ccccc21 (stereo not drawn),-19%,?,i,/,18µM*
CC(=O)c1ccc(N2CCN(C(=O)Nc3cn(CC(C)C)c(=O)c4ccccc34)CC2)cc1,1%,i,i,/,5%
O=C1COc2ccc(-c3csc(-c4ccc(F)cc4)n3)cc2N1,3%,/,/,/,/
O=C1CCC[C@H]2C[C@H](NCc3cccc(I)c3)CC[C@]23CCCN13,/,/,i,/,/
CCc1ccccc1NC(=O)CSc1nnc2ccc3ccccc3n12,/,i,i,/,?
Cc1cccc(N2CCN(C(=O)c3ccc(CS(=O)Cc4ccc(Cl)cc4)o3)CC2)c1C (stereo not drawn),?,i,?,-15%,6%
CCc1c(C)c2ccc3c(c2oc1=O)CN(Cc1ccccc1)CO3,4.5µM*,i,i,/,-7%
O=C(N/N=C/c1ccc(O)cc1)c1cc[n+](Cc2ccccc2)cc1,-13%,i,i,-2%,7%
COc1ccc(C)cc1NC(=O)c1nn(-c2ccccc2)cc1OC,-11%,i,i,?,16µM*
NNc1nnc(-c2ccccc2)c(-c2ccccc2)n1,3%,i,35µM*,0%,-16%
CCOC(=O)C(=Cc1cc(=O)c(OC)co1)C(=O)OCC,8%,i,i,1%,13µM*
SMILES,aSyn rescue,Abeta rescue,FUS yeast rescue,Mito fusion yeast,TDP43 rescue
CC(=O)N(C)c1ccc(NC(=S)NC(=O)/C=C/c2ccco2)cc1,3%,i,35µM*,-38%,21%
Cc1cc(SCC(=O)N2CCN(C(=O)c3ccco3)CC2)c(C)cc1Br,-6%[1.84 µM],i,i,8%,25µM*
COc1cc(/C=c2\[nH]c(=O)/c(=C/c3cc(OC)c(OC)c(OC)c3)[nH]c2=O)cc(OC)c1OC,-14%,/,/,/,/
CCOC(=O)C1=C(C)N=c2s/c(=C\c3ccc(OCC(=O)O)cc3)c(=O)n2C1c1ccccc1 (stereo not drawn),0%,i,?,-2%,-3%
Cc1cccc(N2CCN(c3nc4ccccc4c4nnc(C)n34)CC2)c1C,/,i,i,/,20%
CCOc1ccc(Nc2nc(N)c(C(=O)c3ccccc3Cl)s2)cc1,/,i,i,/,35µM*
CCCCn1c(CN2CCN(c3cccc(Cl)c3)CC2)nc2c1c(=O)n(C)c(=O)n2C,2%,i,i,27%,20µM*
COc1ccc(C2=CC(=O)C[C@H](c3ccc(OC)cc3)C2)cc1,5%,i,?,24%,14µM*
COc1ccc(-c2cc(C(=O)N(C)Cc3ccc(F)cc3)c3ccccc3n2)cc1OC,-5%,i,i,/,22µM*
N#CC(=C1C=CC(=NO)C(Cl)=C1)c1ccccc1,-10%,i,i,/,7.1µM*
CC(=O)Oc1ccc(-c2nc3cc(Cl)ccc3c(=O)o2)cc1,0%,i,i,1%,4µM*
FC(F)(F)c1cc(CCN2C(=S)NC[C@@H]2Cc2ccccc2)cc(C(F)(F)F)c1,-22%,?,?,-8%,22µM*
Cc1noc(C)c1S(=O)(=O)Nc1ccc2c(c1)C(=O)N([C@H](C)CO)C[C@H](C)[C@H](CN(C)S(=O)(=O)c1ccc(Cl)cc1)OCCCC[C@@H](C)O2,2%,i,?,/,20%
CC(C)(C)Sc1ccc(/C=N/O)cc1[N+](=O)[O-],9%,i,i,1%,16µM*
CCOC(=O)Cn1c(=O)n(-c2ccccc2OC)c2nc(-c3ccccc3)nc(C(N)=O)c21,?,i,?,/,17%
COc1ccc(S(=O)(=O)NCCc2csc(-c3ccc(F)cc3)n2)cc1,/,i,i,/,16µM*
Cc1ccccc1-c1nc2c(=O)n(C)c(=O)nc-2n(C)n1,-87%,/,/,/,/
O=C(NCc1ccccc1Br)c1ccc2c(c1)OCCO2,7%,i,i,-2%,11µM*
Cc1csc2nc(COc3ccc(NC(=O)COc4ccc(F)cc4)cc3)cc(=O)n12,/,i,i,/,12%
C[C@@H](NC(=O)c1nc[nH]c1C(=O)N[C@@H](CCCCNC(=O)OC(C)(C)C)C(=O)OC(C)(C)C)c1ccccc1,0%,i,20µM*,4%,0%
Cc1nc(C)c(-c2csc(Nc3ccc(F)cc3)n2)s1,-13%,?,i,0%,/
COc1cccc2sc3ccc(C#Cc4ccc(N)cc4)cc3c(=O)c12,1%,i,32µM*,0%,-2%
CCOC(=O)N1CCN(C(=O)C[C@H]2C[C@@]3(C(=O)OC)C(=C[C@H](C(C)C)O[C@@H]3C3CC3)N(CCc3ccc(OC)c(OC)c3)C2=O)CC1,/,/,i,/,/
CCCOc1ccccc1C(=O)N1CCCCC1CCN1CCOCC1 (stereo not drawn),/,i,i,/,13%
COc1cc(CNC(=O)CCCCCCC(C)C)ccc1O,6%,i,i,18µM*!,18%
